# Results from PubChem BioAssay (NCATS).
# Several values for one entry are separate records, joined by “and”; a condition that tells them apart may be missing. Identical values can stand only once. Inconclusive results are not listed. A structure can be active in one record and inactive in another. Activity calls are given as the source filed them. Unless noted, no rule for the calls is given here.
# What was measured:
# [1] = target: T1, Hexokinase-4 (Homo sapiens) + Glucokinase regulatory protein (Homo sapiens) (UniProt P35557+Q14397); test: qHTS assay for inhibitors of recombinant human GCK-GKRP interaction: ADP-Glo assay (AID 743206; active = well fitted curve in the direction sought with a large enough effect; an effect the other way counts as inactive or inconclusive;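 also: plate controls were DMSO plus enzyme for no effect and no enzyme for full effect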)
# T1 sequence (P35557 whole entry, looked up): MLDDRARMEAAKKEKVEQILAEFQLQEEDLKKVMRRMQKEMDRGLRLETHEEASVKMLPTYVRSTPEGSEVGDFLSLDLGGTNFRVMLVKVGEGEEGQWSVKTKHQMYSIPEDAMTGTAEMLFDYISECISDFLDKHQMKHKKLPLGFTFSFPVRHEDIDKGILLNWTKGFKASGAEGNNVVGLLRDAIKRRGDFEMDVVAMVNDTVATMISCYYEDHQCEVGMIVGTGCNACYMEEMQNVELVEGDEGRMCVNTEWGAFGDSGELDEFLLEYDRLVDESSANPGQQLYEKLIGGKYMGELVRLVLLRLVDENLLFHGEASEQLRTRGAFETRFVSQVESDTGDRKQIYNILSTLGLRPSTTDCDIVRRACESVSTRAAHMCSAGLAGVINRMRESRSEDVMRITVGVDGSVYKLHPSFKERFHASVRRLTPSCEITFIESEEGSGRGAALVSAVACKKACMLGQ
# T1 sequence (Q14397 whole entry, looked up): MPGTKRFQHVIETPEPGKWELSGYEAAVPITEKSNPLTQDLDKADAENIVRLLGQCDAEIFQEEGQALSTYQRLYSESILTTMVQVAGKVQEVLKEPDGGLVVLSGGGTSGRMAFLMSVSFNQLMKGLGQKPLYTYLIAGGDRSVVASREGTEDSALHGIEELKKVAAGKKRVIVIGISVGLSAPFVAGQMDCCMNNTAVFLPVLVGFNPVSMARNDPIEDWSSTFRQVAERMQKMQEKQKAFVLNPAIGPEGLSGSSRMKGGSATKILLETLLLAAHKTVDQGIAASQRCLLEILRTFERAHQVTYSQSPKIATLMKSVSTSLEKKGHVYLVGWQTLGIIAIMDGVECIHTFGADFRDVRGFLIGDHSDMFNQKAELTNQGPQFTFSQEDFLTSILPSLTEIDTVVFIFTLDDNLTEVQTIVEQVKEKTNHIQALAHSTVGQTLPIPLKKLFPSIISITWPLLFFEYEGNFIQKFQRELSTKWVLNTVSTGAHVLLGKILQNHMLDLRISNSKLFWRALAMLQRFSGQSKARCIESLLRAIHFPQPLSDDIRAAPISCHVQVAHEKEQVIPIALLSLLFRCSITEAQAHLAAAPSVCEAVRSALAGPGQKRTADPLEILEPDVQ
# Outline: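 Pin-transferred compounds meet a 15 nM GST-GCK/15 nM FLAG-GKRP/2 uM S6P mix (dispense concentrations). ATP is then added to 0.4 mM final with 5 mM glucose, and the reaction runs 60 min at room temperature. ADP is quantified luminescently.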
# [2] = target: T1, Hexokinase-4 (Homo sapiens) + Glucokinase regulatory protein (Homo sapiens); test: qHTS assay for inhibitors of recombinant human GCK-GKRP interaction: HTRF assay (AID 743207; active = well fitted curve in the direction sought with a large enough effect; an effect the other way counts as inactive or inconclusive;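 also: 0% = DMSO with GCK present and -100% = DMSO wells lacking GCK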)
# Outline: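 Titration screening format: recombinant GST-GCK and FLAG-GKRP at 5 nM, S6P at 2 uM, labelled anti-tag antibodies, 60 min at RT, dual-wavelength HTRF readout.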
# [3] = qHTS profiling of the MIPE4 collection as inhibitors of Plasmodium falciparum (DD2) proliferation (AID 743345); conditions: P. falciparum Dd2 in erythrocytes, SYBR Green DNA, 72 h; at 28.5 µM (top of the series) unless noted
# Outline: (§1)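 Parasite DNA was quantified by SYBR Green I fluorescence (ex 485, em 535 nm) after overnight lysis in saponin/Triton buffer at room temperature. Cultures at 0.3% parasitemia and 2.5% hematocrit were first exposed to compound for 72 h at 37 C; signals were normalised to artemisinin (0.29 uM) and vehicle wells.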
# [4] = qHTS Assay for Identifying Gametocytocidal Compounds (AID 743244; active = well fitted curve in the direction sought with a large enough effect; an effect the other way counts as inactive or inconclusive; also: potency is read from the fitted curve at half-maximal effect;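 as to max response: % is scaled to controls: 0 for no effect and ±100 for the full control effect; actives lower the fluorescent signal which means gametocytes are killed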); conditions: P. falciparum 3D7 stage III-V gametocytes, alamarBlue, 72 h; max response: stronger effect = lower value
# Outline: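 Late gametocytes (III–V), P. falciparum 3D7; 72 h drug, then 24 h alamarBlue; resazurin reduction read by fluorescence.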
# [5] = qHTS profiling of the MIPE4 collection as inhibitors of Plasmodium falciparum (3D7) proliferation (AID 743344);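 also: scaled between DMSO vehicle wells and 0.29 µM artemisinin as full inhibition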; conditions: P. falciparum 3D7 in erythrocytes, SYBR Green DNA fluorescence, 72 h; at 28.5 µM (top of the series) unless noted
# Outline: as §1
# [6] = qHTS profiling for inhibitors of Plasmodium falciparum (3D7) proliferation (AID 743322);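 also: infected erythrocytes exposed to compound for 72 h before lysis; 100% = DMSO vehicle wells and 0% = 0.29 µM artemisinin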; conditions: P. falciparum 3D7 proliferation; at 28.7 µM (top of the series)
# Outline: as §1
# [7] = qHTS profiling for inhibitors of Plasmodium falciparum (DD2) proliferation (AID 743323); conditions: lower = more inhibition; at 28.7 µM (top of the series)
# Outline: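 1536-well qHTS; infected RBCs 0.3% parasitemia/2.5% Hct final; cpd 72 h 37 C 5% CO2; lysis buffer + SYBR Green I, o/n RT dark; FI 485/535; norm. to 0.29 uM artemisinin and DMSO, plate-stack corrected.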
# [8] = qHTS profiling for inhibitors of Plasmodium falciparum (HB3) proliferation (AID 743324; active = well fitted curve in the direction sought with a large enough effect; an effect the other way counts as inactive or inconclusive;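 also: 100% = DMSO vehicle wells and 0% = artemisinin-treated control wells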); conditions: Plasmodium falciparum HB3 blood-stage proliferation; at 28.7 µM (top of the series)
# Outline: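 SYBR Green fluorescence (485 ex/535 em) of lysed cultures, incubated overnight at room temperature in the dark, quantifies parasite DNA. Infected erythrocytes at 0.3% parasitemia and 2.5% hematocrit were exposed 72 h; values normalized to DMSO and 0.29 uM artemisinin controls.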
# [9] = qHTS assay for cell viability of HEK293 cells (AID 743288; active = well fitted curve in the direction sought with a large enough effect; an effect the other way counts as inactive or inconclusive; also: % is scaled to controls: 0 for no effect and ±100 for the full control effect; nearly all actives have a fitted effect of over 50% in size); conditions: ATP luminescence (CellTiter-Glo), 18 h; max response: stronger effect = lower value
# Outline: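 HEK293, 18 h, 37 C, ATP luminescence. Cells at 2,000/well were allowed at least 5 h to settle before dosing; CellTiter-Glo developed 30 min at RT.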
# [10] = qHTS assay for cell viability of the p53RE-bla HCT-116 cell line (AID 743292; active = well fitted curve in the direction sought with a large enough effect; an effect the other way counts as inactive or inconclusive; also: % is scaled to controls: 0 for no effect and ±100 for the full control effect; nearly all actives have a fitted effect of over 55% in size)
# Outline: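 HCT-116 p53RE-bla cells seeded 4,000/well; 5 h at 37 C; compound (DMSO) added; 16 h at 37 C; CellTiter-Glo added, 30 min RT; luminescence read.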
smiles,measurement,setting,value
CCCCCN(C)CCC(O)(P(=O)(O)O)P(=O)(O)O,outcome,[1],inactive
same,outcome,[2],inactive
same,"parasite growth remaining, % of DMSO control (lower = more inhibition)",[3],92.9%
CC(C(=O)O)c1ccc(-c2ccccc2)c(F)c1 (centres undefined),max response,[4],6.81% (inactive)
CC1(C)CCC2=C(O1)c1ccccc1C(=O)C2=O,outcome,[1],inactive
same,Potency,[4],2.82 µM (active)
same,"parasite growth, % of DMSO control",[5],22.8%
same,"parasite growth remaining, % of DMSO control (lower = more inhibition)",[3],71%
O=C1C(Cl)=C(NCCN2CCOCC2)C(=O)c2ncccc21,max response,[4],-156% (inactive)
same,remaining parasite growth % (stronger effect = lower value),[6],34.6%
same,"activity, percent of control",[7],17.3%
same,"remaining proliferation (% of control), lower = more inhibition",[8],26.6%
same,"parasite growth remaining, % of DMSO control (lower = more inhibition)",[3],18%
COc1cc(N2CCC(N3CCN(C)CC3)CC2)ccc1Nc1ncc(Cl)c(Nc2ccccc2S(=O)(=O)C(C)C)n1,Potency,[4],4.69 µM (active)
same,remaining parasite growth % (stronger effect = lower value),[6],-0.393%
same,"activity, percent of control",[7],0.218%
same,"remaining proliferation (% of control), lower = more inhibition",[8],-1.09%
same,"parasite growth, % of DMSO control",[5],3.8%
same,"parasite growth remaining, % of DMSO control (lower = more inhibition)",[3],7.75%
Clc1ccc(-c2nc3sccn3c2C=NOCc2ccc(Cl)c(Cl)c2)cc1,max response,[4],17.5% (inactive)
same,remaining parasite growth % (stronger effect = lower value),[6],110%
same,"activity, percent of control",[7],101%
same,"remaining proliferation (% of control), lower = more inhibition",[8],103%
same,"parasite growth remaining, % of DMSO control (lower = more inhibition)",[3],51.5%
Cc1ccc(F)c(NC(=O)Nc2ccc(-c3cccc4[nH]nc(N)c34)cc2)c1,max response,[4],19.5% (inactive)
same,remaining parasite growth % (stronger effect = lower value),[6],81.3%
same,"activity, percent of control",[7],67.8%
same,"remaining proliferation (% of control), lower = more inhibition",[8],23.1%
same,"parasite growth, % of DMSO control",[5],6.52%
same,"parasite growth remaining, % of DMSO control (lower = more inhibition)",[3],37.7%
O=C(Nc1ccccc1-c1cn2c(CN3CCNCC3)csc2n1)c1cnc2ccccc2n1,Potency,[4],3.72 µM (active)
same,remaining parasite growth % (stronger effect = lower value),[6],-2.01% and -0.108%
same,"activity, percent of control",[7],-0.76% and -0.434%
same,"remaining proliferation (% of control), lower = more inhibition",[8],-2.58% and -1.42%
same,"parasite growth, % of DMSO control",[5],5.22%
same,"parasite growth remaining, % of DMSO control (lower = more inhibition)",[3],5.73%
O=c1cc(N2CCOCC2)oc2c(-c3cccc4c3sc3ccccc34)cccc12,max response,[4],-22.3% (inactive)
same,remaining parasite growth % (stronger effect = lower value),[6],3.79%
same,"activity, percent of control",[7],10.6%
same,"remaining proliferation (% of control), lower = more inhibition",[8],5.89%
same,"parasite growth, % of DMSO control",[5],11.6%
CC(C)C(=O)Nc1ncc(-c2cc(C(F)F)nn2-c2c(Cl)cccc2Cl)s1,max response,[4],17% (inactive)
same,remaining parasite growth % (stronger effect = lower value),[6],0.0648%
same,"activity, percent of control",[7],-0.314%
same,"remaining proliferation (% of control), lower = more inhibition",[8],-0.0078%
same,"parasite growth, % of DMSO control",[5],9.88%
same,"parasite growth remaining, % of DMSO control (lower = more inhibition)",[3],13.6%
O=C(Nc1cc(Cl)cc2c1[nH]c1cnccc12)c1cccnc1,max response,[4],1.52% (inactive)
same,remaining parasite growth % (stronger effect = lower value),[6],-0.264%
same,"activity, percent of control",[7],7.04%
same,"remaining proliferation (% of control), lower = more inhibition",[8],0.746%
same,"parasite growth, % of DMSO control",[5],5.73%
same,"parasite growth remaining, % of DMSO control (lower = more inhibition)",[3],15.5%
COc1cc2nc(-c3ccc(N4CCN(C)CC4)cc3)nc(NCCN3CCOCC3)c2cc1OC,Potency,[4],11.8 µM (active)
same,remaining parasite growth % (stronger effect = lower value),[6],-1.55%
same,"activity, percent of control",[7],-0.313%
same,"remaining proliferation (% of control), lower = more inhibition",[8],-0.898%
same,"parasite growth, % of DMSO control",[5],5.09%
same,"parasite growth remaining, % of DMSO control (lower = more inhibition)",[3],4.83%
O=C(N[C@@H](c1ccccc1)[C@@H]1CCCCN1)c1cccc(C(F)(F)F)c1Cl,Potency,[4],18.7 µM (active)
same,remaining parasite growth % (stronger effect = lower value),[6],52.4%
same,"activity, percent of control",[7],16.6%
same,"remaining proliferation (% of control), lower = more inhibition",[8],29.7%
same,"parasite growth, % of DMSO control",[5],9.06%
same,"parasite growth remaining, % of DMSO control (lower = more inhibition)",[3],8.97%
O=c1[nH]cnc2c1ncn2[C@H]1CC[C@@H](CO)O1,max response,[4],-6.96% (inactive)
same,max response,[9],-8.26% (inactive) and -9.92% (inactive)
same,Potency,[10],inactive
same,"parasite growth remaining, % of DMSO control (lower = more inhibition)",[3],97.1%
COc1ccc(C2CC(c3ccccc3)=NN2c2ccc(S(N)(=O)=O)cc2)cc1 (centres undefined),max response,[4],-8.6% (inactive)
same,remaining parasite growth % (stronger effect = lower value),[6],23.3%
same,"activity, percent of control",[7],40.1%
same,"remaining proliferation (% of control), lower = more inhibition",[8],19.1%
same,"parasite growth, % of DMSO control",[5],50.4%
same,"parasite growth remaining, % of DMSO control (lower = more inhibition)",[3],99.9%
N#Cc1ccc(NC(=O)Nc2ccccc2Br)c2n[nH]nc12,max response,[4],26.2% (inactive)
same,remaining parasite growth % (stronger effect = lower value),[6],66.9%
same,"activity, percent of control",[7],69.6%
same,"remaining proliferation (% of control), lower = more inhibition",[8],37.3%
same,"parasite growth, % of DMSO control",[5],7.67%
CN(C)C1CCN(C(=O)c2ccc(NC(=O)Nc3nc(N4CCOCC4)nc(N4CCOCC4)n3)cc2)CC1,Potency,[4],23.5 µM (active)
same,remaining parasite growth % (stronger effect = lower value),[6],0.246%
same,"activity, percent of control",[7],2%
same,"remaining proliferation (% of control), lower = more inhibition",[8],2.09%
same,"parasite growth, % of DMSO control",[5],5.78%
COc1cc(Nc2ncc(F)c(Nc3ccc4c(n3)NC(=O)C(C)(C)O4)n2)cc(OC)c1OC,max response,[4],23.2% (inactive)
same,remaining parasite growth % (stronger effect = lower value),[6],83%
same,"activity, percent of control",[7],89.1%
same,"remaining proliferation (% of control), lower = more inhibition",[8],58.2%
same,"parasite growth, % of DMSO control",[5],5.27%
same,"parasite growth remaining, % of DMSO control (lower = more inhibition)",[3],7%
O=C(O)c1cc(-c2ccccc2)nc2ccccc12,max response,[4],4.65% (inactive) and 33.8% (inactive)
same,max response,[9],-15% (inactive)
same,Potency,[10],inactive
CC(C)(C)C(=O)Oc1ccc2c(c1)nc(NC(=O)c1cccc([N+](=O)[O-])c1)n2CCCO,max response,[4],2.9% (inactive)
same,remaining parasite growth % (stronger effect = lower value),[6],92%
same,"activity, percent of control",[7],82%
same,"remaining proliferation (% of control), lower = more inhibition",[8],53.3%
same,"parasite growth, % of DMSO control",[5],21.2%
same,"parasite growth remaining, % of DMSO control (lower = more inhibition)",[3],46.4%
CC[C@]1(O)C[C@@H]2CN(CCc3c([nH]c4ccccc34)[C@@](C(=O)OC)(c3cc4c(cc3OC)N(C)[C@H]3[C@@](O)(C(=O)OC)[C@H](OC(C)=O)[C@]5(CC)C=CCN6CC[C@]43[C@@H]65)C2)C1,Potency,[4],15.8 µM (active)
same,max response,[4],-2.09% (inactive)
CC(C)(C)c1cc(C(=O)O)c(NC(=O)Nc2ccc3[nH]ncc3c2)s1,max response,[4],39.1% (inactive)
same,remaining parasite growth % (stronger effect = lower value),[6],97%
same,"activity, percent of control",[7],95.5%
same,"remaining proliferation (% of control), lower = more inhibition",[8],70.8%
same,"parasite growth, % of DMSO control",[5],74.4%
same,"parasite growth remaining, % of DMSO control (lower = more inhibition)",[3],93.1%
CC(C)(C(=O)NCC(F)(F)C(F)(F)F)C(=O)N[C@@H]1C(=O)Nc2ccccc2-c2ccccc21,max response,[4],8.7% (inactive)
same,remaining parasite growth % (stronger effect = lower value),[6],5.09%
same,"activity, percent of control",[7],4.91%
same,"remaining proliferation (% of control), lower = more inhibition",[8],-0.0337%
same,"parasite growth, % of DMSO control",[5],8.18%
same,"parasite growth remaining, % of DMSO control (lower = more inhibition)",[3],9.25%
